System: VDR:RXRa (NR concentration 270 nM, RXRa partner concentration 90 nM)
Experiment: PBM binding z-score (relative to random genomic background probes); higher = stronger binding; sequences stand for … in GC…GCGATTGACAGCGTAGAATGAAGG
Description: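 Protein-binding microarray (Agilent 4x180K custom design, double-stranded 60-nt probes: 5' GC cap, 34-nt variable region, 24-nt constant primer region; full probe sequence given). Purified or IVT nuclear receptor:RXRα heterodimers (3:1 NR:RXRα, mostly 270:90 nM) or homodimers were incubated for 1 h in PBS with 2% milk and no ligand, then detected with Alexa488 antibodies. Fluorescence from o1-orientation probes (~5 replicates averaged) was converted to z-scores against 500 random hg19 background probes. Variable regions are seed direct-repeat (DR0–DR5) sites, all their single-nucleotide variants and half-site ablations.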

Question: How did the PBM binding z-score turn out when TCTCGGAGGACGCGAAGGTCAGAGCTTTCCAGAG was run?
Answer: The PBM binding z-score was 1.23.

Question: Which PBM binding z-score does the source give for AGAATGAGGTTATACGTAGATGAGGGAAGAAAGT here?
Answer: Its PBM binding z-score is 1.53.

Question: How did the PBM binding z-score turn out when CCTACTGAGCCACGAAAGGTCATTGATTCAGTGA was run?
Answer: The PBM binding z-score was 3.97.

Question: How did the PBM binding z-score turn out when TCTTGTAGATCAACAGGAGGTGAAGAAAGATCGA was run?
Answer: The PBM binding z-score was 0.032.

Question: How did the PBM binding z-score turn out when CGTCCAAGGTCAAGGTCAGTGAGAGAGACTCGAA was run?
Answer: Its PBM binding z-score is 4.84.

Question: ACTATTAGTTGACTTAGGGCAACCTATACGACGC was tested. Which PBM binding z-score did it give?
Answer: Its PBM binding z-score is 0.406.

Question: How did the PBM binding z-score turn out when CCAGACAGGTGAGGAGGTAACTCAGCCTCGATTA was run?
Answer: The PBM binding z-score was 0.00298.

Question: With TCTAGTAGGTTAGTCGGGGCATTCAGCCAACATA as the sequence, how does the PBM binding z-score read?
Answer: Its PBM binding z-score is 2.68.

Question: With CAAACTAGGTCACGAAAGGTCACAGTCGAATGAC as the sequence, how does the PBM binding z-score read?
Answer: The PBM binding z-score was 6.75.

Question: With CCAGACAGGTGAGAACGTAACTCAGCCTCGATTA as the sequence, how does the PBM binding z-score read?
Answer: The PBM binding z-score was -0.0392.

Question: Which PBM binding z-score does the source give for GTACCAAGGTCAATAGGTCGTTGATGAGTAGGCG here?
Answer: The PBM binding z-score was 4.69.

Question: For TAGAGTAGGTTACCAATGGGGCATTCAGCTTTCT, which PBM binding z-score is on record?
Answer: Its PBM binding z-score is 0.34.

Question: With CCAGACAAGTGAAAGGTAACTCAGTCTGGTACGC as the sequence, how does the PBM binding z-score read?
Answer: The PBM binding z-score was 0.274.

Question: How did the PBM binding z-score turn out when TCCTGTAGATCAATAGAGGTTAAGAAAGTGCGCT was run?
Answer: Its PBM binding z-score is 1.67.

Question: Which PBM binding z-score does the source give for TCAGAAAGGTGAAGGTAACTCAGGTACGCAGTCG here?
Answer: The PBM binding z-score was 1.35.

Question: For CCTTCTGGGCCAAAGGTCATTGATTCCAATGCTC, which PBM binding z-score is on record?
Answer: The PBM binding z-score was 4.59.

Question: For CCGACTGGGGCAAACGTTACCATACTCAGTACGA, which PBM binding z-score is on record?
Answer: The PBM binding z-score was -0.23.

Question: How did the PBM binding z-score turn out when ATCGAAAGGTCGACTAGGTGAGTATACACCGTTT was run?
Answer: The PBM binding z-score was 3.25.

Question: CAAACTAGGTCAAAGGTTAAAGTCGAGCCAACCA was tested. Which PBM binding z-score did it give?
Answer: Its PBM binding z-score is 4.87.

Question: With ATCTCTAGGTAAAGATATTTCAGTGAATGCAAAT as the sequence, how does the PBM binding z-score read?
Answer: Its PBM binding z-score is 0.441.

Question: CGTCAAAGTTTAAGGTAACGTAACAGAAAGCAGC was tested. Which PBM binding z-score did it give?
Answer: Its PBM binding z-score is 0.3.

Question: How did the PBM binding z-score turn out when ATATTTAGGTTATCGGGTCATTCAGTTTGCGCAT was run?
Answer: Its PBM binding z-score is 5.35.

Question: CGTCCAAGGTCATAGGTCAGTGAAGAGATGACGG was tested. Which PBM binding z-score did it give?
Answer: The PBM binding z-score was 5.32.

Question: ATCTCTAGGTAAAAGTTCAGTTAATCCCGAGGAT was tested. Which PBM binding z-score did it give?
Answer: The PBM binding z-score was 1.44.

Question: Which PBM binding z-score does the source give for GCTAGCAGGCCATTTGGGTCACTCACTGACGGGC here?
Answer: The PBM binding z-score was 0.766.

Question: For AGTCCAAGTTCAGGACGAGGTAACGTAAAGCACG, which PBM binding z-score is on record?
Answer: The PBM binding z-score was 2.51.

Question: For CCGACTGGGGCAGAAAGATTACCATACCATCCGG, which PBM binding z-score is on record?
Answer: The PBM binding z-score was -0.535.

Question: How did the PBM binding z-score turn out when CGAACTAGGTCATTGACAGGGCAGTGAATAGTAA was run?
Answer: Its PBM binding z-score is 2.15.

Question: How did the PBM binding z-score turn out when CCTAGTTGGACAGGAGGTCACACACCGGATATGA was run?
Answer: Its PBM binding z-score is 3.69.

Question: Which PBM binding z-score does the source give for CTCGAAAGGTCGGTTGAGGTGTGTATACGGATAA here?
Answer: Its PBM binding z-score is 1.03.

Question: For CTCGAAAGGTCGGTTGAGGTGAGTATACGGATAA, which PBM binding z-score is on record?
Answer: The PBM binding z-score was 2.14.

Question: Which PBM binding z-score does the source give for TAGCCTACGTCATTGGGCCAGTATAGTACGCATC here?
Answer: Its PBM binding z-score is -0.617.

Question: For GATACAGGGTCAGATAGAGGCCAGAGTATGGAAA, which PBM binding z-score is on record?
Answer: Its PBM binding z-score is 3.49.

Question: For CCTAGTTTGTCAGGAGGTCACACACCGGATATGA, which PBM binding z-score is on record?
Answer: Its PBM binding z-score is 4.19.

Question: With TCATATAGGTAAATGCTAGCTGAAAGTCCGATCT as the sequence, how does the PBM binding z-score read?
Answer: The PBM binding z-score was 0.702.

Question: With AGAATAAGGTTAAGATCAGGGAAACAGAATACAT as the sequence, how does the PBM binding z-score read?
Answer: Its PBM binding z-score is 1.14.

Question: For CGTCCAAGGTCATAGGAGATCAGTGAAGACAGAT, which PBM binding z-score is on record?
Answer: The PBM binding z-score was 4.3.

Question: Which PBM binding z-score does the source give for ATCTCTACGTAACAAGTTCAGTGAAAGAGAGGAC here?
Answer: Its PBM binding z-score is 1.38.

Question: Which PBM binding z-score does the source give for GGAACGATGGCAAAGTTGATAGCATCTGTCGACG here?
Answer: The PBM binding z-score was -0.351.

Question: How did the PBM binding z-score turn out when CAAACTAGGTCACAGAGGTCAAAGTACGTGCGTA was run?
Answer: Its PBM binding z-score is 7.94.
